Screens: PubChem BioAssay, National Center for Advancing Translational Sciences (NCATS)
Sampled rows, rich in hits. Any-hit rate of the full collection: about 9.3%.
NPC1 prom act: activates the NPC1 promoter | Huh7 NPC1 promoter luciferase reporter, 24 h | Potency, µM (doses to about 9.22 µM), for inactives: top-dose activation, actives largely listed as activators | 2.4% of 320,000 active; further: % of control where 0% means no effect; nearly all actives have a fitted effect of over 60% in size
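Stably transfected Huh7 (NPC1 promoter→luciferase), 1500 cells/well in Opti-MEM + 10% FBS, 2 h settle, then compound 24 h at 37 °C. Luminescence after 10 min with Amplite reagent.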
ELG1 genotox: genotoxicity induction in ELG1-luciferase HEK293T cells. HEK293T ELG1-luciferase reporter, luminescence, 16 h. 1.3% of 330,000 active. Potency, µM (top dose mostly 46 µM), for inactives: at the top dose activity change, positive = activation, most hits filed as activators; further: % of control where 0% means no effect; nearly all actives have a fitted effect of over 60% in size
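Reporter readout depends on ELG1 protein level, which increases with genetic stress. After 16 hr compound exposure at 37 °C, luciferase activity was quantified using ONE-Glo.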
FLuc counter: counter-screen for miR-21 project: firefly luciferase inhibitors or activators. purified FLuc, Km substrates, luminescence inhibition. Potency, µM (series often up to 57.5 µM), for the others: top-dose activity change, negative = inhibition, hits mostly inhibitors. 6.9% of 360,000 active;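 further: plate controls were vehicle for no effect and reference inhibitor for full effect; nearly all actives have a fitted effect of over 55% in size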
Target sequence (P08659 whole entry, looked up): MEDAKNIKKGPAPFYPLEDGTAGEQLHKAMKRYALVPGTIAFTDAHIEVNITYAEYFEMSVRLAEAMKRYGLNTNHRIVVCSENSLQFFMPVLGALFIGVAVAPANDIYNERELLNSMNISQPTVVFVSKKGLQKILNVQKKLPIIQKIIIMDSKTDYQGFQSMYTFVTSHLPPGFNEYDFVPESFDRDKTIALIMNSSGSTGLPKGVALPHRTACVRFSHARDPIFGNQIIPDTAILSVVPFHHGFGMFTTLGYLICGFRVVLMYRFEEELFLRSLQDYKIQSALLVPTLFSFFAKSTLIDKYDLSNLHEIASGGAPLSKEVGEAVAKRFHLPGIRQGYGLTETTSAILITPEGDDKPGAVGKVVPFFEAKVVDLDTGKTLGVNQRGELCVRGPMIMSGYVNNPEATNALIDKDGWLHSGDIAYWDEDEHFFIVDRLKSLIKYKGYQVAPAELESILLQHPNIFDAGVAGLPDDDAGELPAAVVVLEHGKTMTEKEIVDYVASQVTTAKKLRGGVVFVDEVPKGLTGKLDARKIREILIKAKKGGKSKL
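Purified P. pyralis luciferase (10nM final) with 10uM D-luciferin and 10uM ATP (Km levels) in 50mM Tris acetate pH 7.5, 10mM Mg acetate, 0.01% Tween-20, 0.05% BSA; qHTS 6-point titration, ~60 µM downward; luminescence read.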
SMN2 splice enh: enhancers of SMN2 splice variant expression; HEK293 SMN2-luciferase splicing reporter, luminescence, 30-36 h; Potency, µM (highest dose often 46.1 µM), without a hit: at the highest dose activity change, positive = activation, hits mostly activators; 2.8% of 210,000 active; AID 1458; further: % of control where 0% means no effect; nearly all actives have a fitted effect of over 55% in size
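HEK293 cells carry an SMN2 minigene-luciferase reporter in which exon 7 inclusion puts luciferase in frame. Cells were seeded at 2000 cells/well, attached for 10-12 hours, then exposed to compounds for 30-36 hours at 37C before ONE-Glo luminescence.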
Rab9 promoter act: activates the Rab9 promoter. Huh7 Rab9 promoter-luciferase reporter, luminescence, 24 h. Potency, µM (titrated, usually from 9.22 µM), inactives show top-dose activation, negative = inhibition, actives largely listed as activators. 2.8% of 320,000 active. AID 485297; further: % of control where 0% means no effect; nearly all actives have a fitted effect of over 60% in size
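Cell-based reporter: Huh7 stable for Rab9 promoter-driven luciferase, plated in reduced-serum medium with 10% FBS at 1500 cells/well, compound-treated 24 h at 37 °C, luminescence read after 10 min reagent.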
ELG1 DNA repair: blocks ELG1-dependent DNA repair in HEK293T cells; Potency, µM (top dose mostly 46.1 µM), for the others: at the highest dose activity change, negative = inhibition, most hits filed as inhibitors; 2.3% of 330,000 active; HEK293T ELG1-luciferase reporter, luminescence, 16 h; DNA damage induced by 5-fluorouridine; further: on the % scale 0 is the no-effect control and ±100 the full control effect; nearly all actives have a fitted effect of over 55% in size
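DMSO vehicle served as the neutral condition. Each well held 2,000 cells given 5-fluorouridine plus compound; after 16 hr at 37 °C/5% CO2, ONE-Glo was added and luciferase measured 30 min later.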
Active calls of the source: *; ? = inconclusive; nt = no result shown; [ ] = remark or other dose. The call rests on the fitted dose curve; in most records, active means well fitted curve in the direction sought with a large enough effect; inconclusive means small, poorly fitted or top-dose-only effect, or another doubt; inactive means no such curve, though single readings can be large; an effect the other way counts as inactive or inconclusive. Potency means the concentration at half of the fitted maximal effect.

SMILES	NPC1 prom act	ELG1 genotox	FLuc counter	SMN2 splice enh	Rab9 promoter act	ELG1 DNA repair
O=[N+]([O-])c1ccc(O)c(Nc2ncnc3ccc(Br)cc23)c1	0.9%	-12.4%	?	nt	-2.0%	13µM*
Cc1ccc(N(CC(=O)Nc2cccc(Cl)c2)S(=O)(=O)c2cccs2)cc1	nt	nt	2.8%	-35.8%	nt	nt
Cc1ccc(Cl)cc1NC(=O)c1cc(S(=O)(=O)N2CCCCCC2)cn1C	nt	nt	-4.2%	nt	nt	nt
CC(C)C1Oc2ccccc2N(CC(=O)NC2CCCCC2)C1=O (configuration not stated)	-6.8%	2.9%	-2.7%	nt	0.8%	7.9%
CCC(=O)Nc1nnc(-c2cccs2)s1	16.9%	?	-15.1%	21.5%	?	?
COc1ccc(-c2csc(NC(=O)Cc3ccccc3)n2)cc1OC	-2.7%	0.8%[9.26 µM]	?	nt	-1.7%	6.2%
COCC(=O)Nc1c(C(=O)Nc2cccc(OC)c2)oc2ccccc12	3.55µM*	?	0.0%	11.2µM*	3.55µM*	?
Cc1cc(Cl)ccc1OCC(=O)N1CCCCC1	?	20.6µM*	16.9µM*	?	27.6%	?
CCOC(=O)c1c(C2CC2)csc1NC(=O)COC(=O)c1ccc[n+]([O-])c1	-1.4%	1.1%	0.1%	-7.7%	11.3%	11.6%
COC(=O)C1=C(CS(=O)(=O)c2cc(Cl)ccc2OC)NC(=O)NC1c1ccccc1 (configuration not stated)	nt	nt	-0.7%	8.2%	nt	nt
CCn1c(C)nc2cc(C(=O)N/N=C/c3ccc(O)cc3)ccc21	0.8%	9.5%	15.1µM*	21.3%	-3.1%	?
Nc1nnc(N2CCCCCC2)s1	1.2%	0.5%	-2.0%	-9.7%	-4.9%	15.4%
Cc1ccc(C)c(S(=O)(=O)c2nnn3c2nc(N2CCCCC2)c2sccc23)c1	nt	nt	-7.6%	nt	nt	nt
N/C(=N\OC(=O)CCC1CCCCC1)c1cccnc1	11.5%	9.6%	19µM*	17.0%	-3.7%	?
C=CCn1c(SCC(=O)NC2CCS(=O)(=O)C2)nnc1-c1ccc(Cl)cc1 (configuration not stated)	1.3%	-5.1%	-2.0%	nt	-2.7%	8.4%
COc1cccc(C(=O)N(C)C(C)c2nc3ccccc3s2)c1 (configuration not stated)	-0.8%	-12.1%	-1.2%	nt	0.2%	-6.7%
O=C(CSc1ncccn1)NC1CCCc2ccccc21 (configuration not stated)	0.2%	0.1%	-5.1%	-1.8%	5.4%	20.2%
COc1ccccc1Nc1nc2ccc(C)cc2cc1C#N	19.2%	1.3%	12µM*	0.9%	16.2%	-7.3%
O=C(Nc1ccc(CN2CCCCC2)cc1)c1sc2ccccc2c1Cl	25.2%	13.0%	13.5µM*	nt	15.1%	?
CC1CN(c2ccccc2)NC1=O (configuration not stated)	5.0%	3.2%	0.9%	-5.7%	21.1%	-12.5%
Cc1ccc(C)c(NC(=O)c2nc(-c3ccccc3)n(-c3ccccc3)n2)c1	1.5%	-12.3%	0.4%	-5.8%	0.8%	?
COc1cccc2cc(-c3nc4ccccc4o3)c(=O)oc12	2.2%	20.6µM*	2.69µM*	24.9%	5.4%	?
CC(=O)NC1=C(NC2CCS(=O)(=O)C2)C(=O)c2ccccc2C1=O (configuration not stated)	3.6%	-8.4%	1.7%	nt	-0.3%	?
COc1ccc(OC)c(NC(=O)COC(=O)c2c3c(nc4ccccc24)CCCC3)c1	-0.4%	-26.0%	-1.2%	-9.5%	-4.3%	11.6µM*
O=C(N/N=C\c1cccnc1)c1ccc(Br)s1	22.1%	10.3%	9.53µM*	nt	18.2%	?
SMILES	NPC1 prom act	ELG1 genotox	FLuc counter	SMN2 splice enh	Rab9 promoter act	ELG1 DNA repair
COc1cccc(-c2nc(-c3ccccn3)no2)c1	?	1.9%	0.338µM*	-75.2%	0.112µM*	?
C=CC[C@@H](CC(=O)N[C@H](CO)Cc1ccccc1)C(=O)N[C@H](COC(=O)[C@@H](CC=C)Cc1ccc(F)cc1)Cc1c[nH]c2ccccc12	nt	-7.3%	nt	nt	nt	20.6µM*
CCN(CC(=O)Nc1c(F)cccc1F)C(=O)c1cccc(-n2cccc2)c1	-0.6%	-4.6%	-2.9%	nt	0.4%	-0.5%
O=C(Oc1ccc(/C=N/O)cc1)c1ccccc1	0.4%	2.5%	12µM*	10.8%	?	10.6%
CCN1CCN(S(=O)(=O)c2cc(C(=O)O)ccc2Cl)CC1	-4.6%	0.0%	1.1%	nt	-2.3%	-0.5%
Cc1nc(N)nc(Nc2ccc(C#N)cc2)c1Br	-1.1%	0.7%	-0.3%	nt	-5.2%	11.3%
Cc1ccccc1/C=N/N=C1/NC(=O)CCS1	16.1%	10.0%	?	nt	1.2%	?
CCOc1ccc(-c2nnc(N)s2)cc1	?	11.2µM*	13.5µM*	11.2µM*	?	?
O=C(O)COc1ccccc1/C=N/NC(=O)c1cc(-c2ccc(F)cc2)nc2ccccc12	-2.8%	-0.3%	1.9µM*	-0.6%	-3.6%	?
CCOc1ccc(S(=O)(=O)NCC(=O)NC2CCCCC2)cc1	1.5%	-3.5%	1.8%	nt	-3.6%	4.0%
CCOC(=O)Nc1sc2c(c1C#N)CCC(C)C2 (configuration not stated)	2.82µM*	?	10.7µM*	20.0%	3.16µM*	?
COc1cccc(C(=O)Nc2cccc(OCc3cc(=O)n4c5c(sc4n3)CCCC5)c2)c1	nt	nt	?	-7.3%	nt	nt
COc1ccc(-c2nc3cnc(OC)nc3n(C3CC3)c2=O)cc1	nt	nt	nt	-11.7%	nt	nt
Cn1c(=O)c2c(nc(N/N=C/c3cccs3)n2Cc2ccccc2)n(C)c1=O	-6.6%	0.4%	-13.1%	-55.1%	-10.7%	6.51µM*
N#Cc1ccccc1OCC(=O)Nc1ccc2c(c1)OCCCO2	2.24µM*	25.9%	16.9µM*	nt	3.16µM*	?
Cc1cc(NC(=O)C(C)C)n(-c2nc3ccccc3s2)n1	20.6%	7.3%	?	-6.0%	?	17.2%
Nc1nc(N)nc(-c2ccc(Cl)cc2)n1	?	?	15.1µM*	24.5%	?	?
CC(=O)Oc1ccc2nc(-c3cccs3)oc(=O)c2c1	-2.0%	2.1%	?	-10.7%	-3.5%	22.5%
CNC(=S)Nc1ccc(-c2nc3ccc(C)cc3s2)cc1	0.794µM*	?	1.35µM*	11.2µM*	0.398µM*	?
Cc1ccc2cc(/C=N/Nc3nc4ccccc4[nH]3)c(Cl)nc2c1	2.82µM*	?	0.0849µM*	5.01µM*	0.631µM*	?
CCCCNS(=O)(=O)c1ccc2nc(-c3cccnc3)cc(C(=O)NC3CCCC3)c2c1	-2.8%	14.3%	-1.1%	nt	-0.5%	0.0%
Cn1c(=N)n(CC(=O)c2ccc(F)cc2)c2ccccc21	?	?	1.35µM*	nt	0.891µM*	?
